# Results taken from PubChem BioAssay.
# Activity calls are given as the source filed them.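 The calls were made as follows, unless noted: active = fluorescence slope higher than the sample average by over 3 SD (cut at about -0.22 in these data, passing the limit was not always enough); inactive = the rest.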
# Legend:
# [1] = inhibitors of TNFa-induced NFkB p65 translocation, primary screen, imaging, HUVEC, MLSMR starter and 10KST1 sets (AID 438;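 active = inhibition above 20% together with a positive visual image hit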;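 also: compound added about 3h40 before a 20 min TNFalpha stimulation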;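 as to inhibition: signal is the nuclear over cytoplasmic p65 intensity ratio per well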); settings: HUVEC TNFa-induced p65 nuclear translocation; cell count: measured here: nuclei count (cytotoxicity indicator), at 2.08 µM; inhibition: at 2 µM, stronger effect = higher value, 0% TNFa-plus-vehicle, 100% no-TNFa wells
# [2] = inhibitors of mutant huntingtin aggregation, primary screen, imaging, exon1htt(103Q)mCFP cells, high-content imaging (AID 483;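 active = visual image review flags a hit and inhibition of aggregation exceeds 20%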;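 also: compound exposure lasted 3 days before fixation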;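 as to nuclei count: percent of the per-plate median nuclei count of sample wells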); settings: exon1htt(103Q)mCFP cell line, aggregate imaging, at 2 µM; inhibition of aggregation: stronger effect = higher value; nuclei count: measured here: cell count, toxicity
# [3] = inhibitors of E-selectin induction by TNFa, primary screen, imaging, HUVEC, immunofluorescence, MLSMR starter and 10KST1 sets (AID 487;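 active = visually confirmed hit in the image check and inhibition above 20%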;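 as to inhibition: signal is fraction of cell area covered by stained E-selectin grains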;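 as to nuclei count: 100% = median nuclei count of all wells on the same plate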); settings: HUVEC TNFalpha-induced E-selectin immunofluorescence imaging, at 2 µM; inhibition: stronger effect = higher value; nuclei count: measured here: cell number, toxicity
# [4] = molecular target: Voltage-gated potassium channel subunit beta-2 (Rattus norvegicus) (UniProt P62483); assay: KvBeta enzyme negative modulators, primary screen, biochemical, NADPH fluorescence (AID 622); settings: recombinant KvBeta, 4-cyanobenzaldehyde reduction, at 10 µM, stronger effect = higher value;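 also: slope of raw intensity against log time taken from 70 to 1610 s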
# [5] = molecular target: Voltage-gated potassium channel subunit beta-2 (Rattus norvegicus) (UniProt P62483); assay: KvBeta positive modulators, primary screen, biochemical, NADPH fluorescence (AID 623;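 active = NADPH fluorescence slope more negative than the mean of all samples by about 3 SD, 99.7% confidence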;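 also: fluorescence intensity change per second fitted from 20 to 320 s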); settings: Recombinant KvBeta, NADPH fluorescence decrease slope, 10 min; at 10 µM; stronger effect = lower value
# [6] = molecular target: Alpha-2C adrenergic receptor (Homo sapiens) (UniProt P18825); assay: modulators of alpha2C/GIRK thallium flux, primary screen, cell-based, HEK293 alpha2C/GIRK1/2 (AID 624;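 active = fluorescence slope after compound addition differing from the mean of all screened samples at 99.7% confidence, in either direction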;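 also: slope of fluorescence ratio to pre-addition baseline per second over 15 to 24 s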); settings: thallium flux BTC fluorescence, at 10 µM, actives lie on both sides
# [7] = inhibitors of Sendai virus-induced IRF3 signaling, primary screen, TLR/RLR signaling modifier project, cell-based, Sendai virus stimulus, luciferase, 10K MLSCN set (AID 602276;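 active = inhibition at or above 50% at 10 µM; inactive = inhibition below 50%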;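 also: firefly luciferase from ISG56 promoter only with Renilla not read in this screen; 0% = Sendai virus plus DMSO and 100% = medium plus DMSO without virus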); settings: HEK293 RL24 IRF3 luciferase reporter, at 10 µM, stronger effect = higher value
# [8] = inhibitors of poly I:C-induced TLR3 signaling, primary screen, cell-based, poly I:C stimulus, luciferase, 10K MLSCN set (AID 602277;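 active = inhibition of the reporter signal at or above 50%; inactive = inhibition below 50%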); settings: HEK293-TLR3 RL24 IRF3 luciferase reporter, at 10 µM, stronger effect = higher value
# Voltage-gated potassium channel subunit beta-2 (Rattus norvegicus), sequence (P62483 whole entry, looked up): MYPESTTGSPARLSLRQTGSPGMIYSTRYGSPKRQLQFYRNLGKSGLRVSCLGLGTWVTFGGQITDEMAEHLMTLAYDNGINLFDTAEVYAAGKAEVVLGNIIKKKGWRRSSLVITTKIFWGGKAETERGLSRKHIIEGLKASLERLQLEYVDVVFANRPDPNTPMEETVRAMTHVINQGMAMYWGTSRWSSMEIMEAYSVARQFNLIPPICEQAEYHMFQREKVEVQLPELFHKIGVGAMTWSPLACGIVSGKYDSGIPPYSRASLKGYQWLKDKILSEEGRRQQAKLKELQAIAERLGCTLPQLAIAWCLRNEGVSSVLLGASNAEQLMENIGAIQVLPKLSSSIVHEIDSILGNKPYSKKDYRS
# Alpha-2C adrenergic receptor (Homo sapiens), sequence (P18825 whole entry, looked up): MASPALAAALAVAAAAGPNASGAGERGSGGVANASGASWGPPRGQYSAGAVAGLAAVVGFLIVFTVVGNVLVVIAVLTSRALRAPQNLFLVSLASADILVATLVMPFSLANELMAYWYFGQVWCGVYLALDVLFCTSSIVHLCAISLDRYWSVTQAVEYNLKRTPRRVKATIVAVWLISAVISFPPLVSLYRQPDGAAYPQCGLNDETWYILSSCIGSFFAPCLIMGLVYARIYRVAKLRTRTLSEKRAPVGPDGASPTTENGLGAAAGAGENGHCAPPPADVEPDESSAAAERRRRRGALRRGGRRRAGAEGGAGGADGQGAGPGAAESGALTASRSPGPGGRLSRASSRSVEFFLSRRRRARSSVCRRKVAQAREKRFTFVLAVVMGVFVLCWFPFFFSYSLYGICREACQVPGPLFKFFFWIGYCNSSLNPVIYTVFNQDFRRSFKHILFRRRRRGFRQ
Structure (SMILES),cell count [1],inhibition [1],inhibition of aggregation [2],nuclei count [2] [%],inhibition [3],nuclei count [3] [%],fluorescence slope [4],NADPH fluorescence slope [5],slope [6],inhibition [7],inhibition [8]
CCOc1ccccc1N(C(=O)c1ccco1)C(C(=O)NC1CCCC1)c1cccnc1 (centres undefined),634,-9.3% (inactive),12.2% (inactive),79.6,10% (inactive),116,-0.563 (inactive),2.3e-05 (inactive),0.00563 (inactive),-2.81% (inactive),13.5% (inactive)
CC(C)(C)c1cc(NC(=O)c2cc(F)c(F)c(F)c2F)no1,405,-2.1% (inactive),-14.9% (inactive),104,-96.2% (inactive),112,-0.435 (inactive),-6.8e-06 (inactive),0.00297 (inactive),-23.2% (inactive),-90.4% (inactive)
Cc1ccc(S(=O)(=O)CC2CSc3nnc(C)c(=O)n32)cc1 (centres undefined),432,-3.3% (inactive),3.8% (inactive),91.3,-36.1% (inactive),173,-0.38 (inactive),-5.3e-05 (inactive),0.00213 (inactive),12.3% (inactive),31.9% (inactive)
O=C(NCc1ccc2c(c1)OCO2)C1CCC(CNc2c(N3CCCCC3)c(=O)c2=O)CC1 (centres undefined),579,6.8% (inactive),2.3% (inactive),109,11.9% (inactive),104,-0.595 (inactive),-4.4e-05 (inactive),0.00656 (inactive),7.38% (inactive),24.7% (inactive)
CC1(C)CC(=O)C(CC(=O)NC(=O)NCc2ccccc2)=C(O)C1,462,3.4% (inactive),0.1% (inactive),102,-65.4% (inactive),99.2,-0.501 (inactive),1e-05 (inactive),0.00433 (inactive),-1.73% (inactive),7.39% (inactive)
CCOc1cc(C2/C(=C(/O)c3ccc(OC(C)C)cc3)C(=O)C(=O)N2CCCOC)ccc1O (centres undefined),714,-7.5% (inactive),-20.2% (inactive),111,-120% (inactive),111,-0.513 (inactive),2e-05 (inactive),0.00381 (inactive),12.7% (inactive),14.8% (inactive)
CCOc1ccccc1C(=O)NCC(=O)OCC(=O)N1C(C)CCCC1C (centres undefined),683,-3.4% (inactive),-9.7% (inactive),103,26.6% (inactive),112,-0.615 (inactive),3e-05 (inactive),0.00593 (inactive),11.2% (inactive),17.1% (inactive)
Cc1cc(C(=O)Cn2cncn2)c(C)n1CCc1ccc(F)cc1,453,-2.5% (inactive),0.8% (inactive),91.7,-92.9% (inactive),98.5,-0.48 (inactive),-4e-05 (inactive),0.00641 (inactive),0.317% (inactive),16.3% (inactive)
CC(C)OC(=O)CSc1nnc(-c2ccco2)n1N,618,0% (inactive),7.4% (inactive),93.2,-1% (inactive),97.5,-0.422 (inactive),-2.8e-05 (inactive),0.00405 (inactive),0.828% (inactive),17% (inactive)
Cn1c(N2CCC(C(N)=O)CC2)nc2c1c(=O)n(Cc1ccc(Br)cc1)c(=O)n2C,537,-2.7% (inactive),4.3% (inactive),97.3,24.2% (inactive),95.1,-0.571 (inactive),-2.3e-05 (inactive),0.00671 (inactive),6.03% (inactive),1.39% (inactive)
O=C(Nc1ccc(F)cc1)N(Cc1ccco1)Cc1cc2cc3c(cc2[nH]c1=O)OCO3,473,4.5% (inactive),6.1% (inactive),96.6,15.9% (inactive),102,-0.418 (inactive),-2e-05 (inactive),0.0056 (inactive),-8.59% (inactive),-15.6% (inactive)
O=C(Nc1ccc(S(=O)(=O)N2CCc3ccccc32)cc1)c1ccc2c(c1)OCO2,307,-10% (inactive),14.7% (inactive),95.5,5.1% (inactive),83.2,-0.603 (inactive),-1.6e-05 (inactive),0.0108 (inactive),-3.74% (inactive),-67.6% (inactive)
Cc1cc(C)cc(NC(=O)c2nnn(Cc3cc(C)ccc3C)c2N)c1,598,8.7% (inactive),-15.9% (inactive),90.3,-5.5% (inactive),125,-0.564 (inactive),-3.4e-05 (inactive),0.00689 (inactive),44.9% (inactive),14.5% (inactive)
Nc1nc2n(n1)C(c1cccc(Cl)c1)CC(c1ccc(F)cc1)N2 (centres undefined),678,-12.4% (inactive),-13.4% (inactive),100,-13.6% (inactive),106,-0.42 (inactive),-3.8e-05 (inactive),0.00636 (inactive),11.8% (inactive),25.8% (inactive)
